Laboratory results: PubChem BioAssay (Tox21)
Values joined by “and” are separate entries in the source; they are usually repeats but may differ in a detail not shown here. Equal values may be shown once. Active and inactive are the calls of the source. Unless noted, calls follow the shape of the dose curve; as a rule, active = well fitted curve in the direction sought with a large enough effect in the repeat runs; inconclusive = weak or mixed curves; inactive = no such curve, though single readings can be large; an effect the other way counts as inactive or inconclusive.

What was measured:
[1] = qHTS assay to identify small molecule antagonists of the thyroid receptor (TR) signaling pathway - cell viability counter screen (AID 743064); also: nearly all actives have a fitted effect of over 50% in size; also: potency is read from the fitted curve at half-maximal effect
Method in brief: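 Counter screen for cytotoxicity: compound plus T3 (1 nM final) on GH3.TRE-Luc cells, 23.5 h at 37 °C, then fluorescence viability readout with CellTiter-Fluor.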

[2] = qHTS assay to identify small molecule antagonists of the thyroid receptor (TR) signaling pathway (AID 743065); also: nearly all actives have a fitted effect of over 55% in size; also: potency is read from the fitted curve at half-maximal effect
Method in brief: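 GH3.TRE-Luc rat pituitary cells (two TREs driving luciferase) were dosed with compound, then stimulated with 1 nM T3 (final) for 23.5 h at 37 C. ONE-Glo luminescence was the read-out, with CellTiter-Fluor fluorescence as the cytotoxicity counter-screen.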

[3] = target: Estrogen receptor (Homo sapiens) (UniProt P03372); experiment: qHTS assay to identify small molecule antagonists of the estrogen receptor alpha (ER-alpha) signaling pathway (AID 743069; active = well fitted curve in the direction sought with a large enough effect in the signal ratio in the repeat runs, not every such curve was filed as active; inconclusive = weak or mixed curves, or effect the other way; inactive = no such curve, though single readings can be large or run the other way; the % refers to the signal ratio; also: potency is read from the fitted curve at half-maximal effect)
Method in brief: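 In this cell-based reporter format, GripTite HEK293 cells harbouring ER-alpha-UAS-bla were grown overnight with 2% charcoal-stripped FBS, dosed with DMSO-dissolved compounds, then challenged with 17beta-estradiol. After 18 hr at 37C, beta-lactamase activity was detected by FRET fluorescence.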

[4] = target: Estrogen receptor (Homo sapiens) (UniProt P03372); experiment: qHTS assay to identify small molecule agonists of the estrogen receptor alpha (ER-alpha) signaling pathway (AID 743075; calls by dose curve; also: potency is read from the fitted curve at half-maximal effect)
[5] = qHTS assay to identify small molecule antagonists of the estrogen receptor alpha (ER-alpha) signaling pathway using the BG1 cell line - cell viability counter screen (AID 743081);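 also: compound given together with 17beta-estradiol as the ER stimulus; nearly all actives have a fitted effect of over 45% in size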; also: potency is read from the fitted curve at half-maximal effect
Aromatase (Homo sapiens) = Aromatase (Homo sapiens) (UniProt P11511); experiment: qHTS assay to identify aromatase inhibitors (AID 743083); also: nearly all actives have a fitted effect of over 55% in size; also: potency is read from the fitted curve at half-maximal effect
[6] = qHTS assay to identify aromatase inhibitors - cell viability counter screen (AID 743084);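 also: cells stimulated with testosterone during compound exposure; nearly all actives have a fitted effect of over 55% in size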; also: potency is read from the fitted curve at half-maximal effect
[7] = qHTS assay to identify small molecule that activate the aryl hydrocarbon receptor (AhR) signaling pathway - cell viability counter screen (AID 743086); also: nearly all actives have a fitted effect of over 45% in size; also: potency is read from the fitted curve at half-maximal effect
Method in brief: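 HepG2-AhR-luc (HG2L7.5c1) cells, 4000/well, treated 24 h at 37 C with compound; viability measured as CellTiter-Fluor fluorescence after 30 min in the same wells as the luciferase read.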

[8] = target: Peroxisome proliferator-activated receptor gamma (Homo sapiens) (UniProt P37231); experiment: qHTS assay to identify small molecule antagonists of the peroxisome proliferator-activated receptor gamma (PPARg) signaling pathway (AID 743191; calls by dose curve; also: potency is read from the fitted curve at half-maximal effect; nearly all actives have a fitted effect of over 30% in size)
Method in brief: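 GeneBLAzer PPARg UAS-bla HEK293H cells, 5 h post-plating, exposed to compounds 17 h at 37C. LiveBLAzer B/G FRET substrate added for 1 h at room temperature; beta-lactamase reporter read by fluorescence intensity.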

[9] = qHTS assay to identify small molecule antagonists of the peroxisome proliferator-activated receptor gamma (PPARg) signaling pathway - cell viability counter screen (AID 743194); also: nearly all actives have a fitted effect of over 55% in size; also: potency is read from the fitted curve at half-maximal effect
Method in brief: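 Cytotoxicity counter screen in PPARg-bla HEK293H cells, same wells as reporter assay. Compounds plus 50 nM rosiglitazone (final) for 17 h at 37 C, then viability read by CellTiter-Glo luminescence.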

[10] = qHTS assay to identify small molecule agonists of the peroxisome proliferator-activated receptor delta (PPARd) signaling pathway - cell viability counter screen (AID 743211); also: nearly all actives have a fitted effect of over 55% in size; also: potency is read from the fitted curve at half-maximal effect
Method in brief: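 Following 5 h plating at 37 C and 5% CO2, PPARd UAS-bla HEK293H cells took up test compounds for 17 h. Viability was quantified by luminescence 30 min after CellTiter-Glo addition at room temperature.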

[11] = qHTS assay to identify small molecule antagonists of the estrogen receptor alpha (ER-alpha) signaling pathway using the BG1 cell line (AID 743080; calls by dose curve;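 also: BG1 cells stimulated with 17beta-estradiol alongside compound; nearly all actives have a fitted effect of over 25% in size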; also: potency is read from the fitted curve at half-maximal effect)
Method in brief: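 Luciferase inhibition measured with ONE-Glo after 30 min at RT in BG1Luc4E2 cells given test compounds and 17beta-estradiol for 21.5 h at 37 C; CellTiter-Fluor viability read in the same wells beforehand.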

[12] = target: Aryl hydrocarbon receptor (Homo sapiens) (UniProt P35869); experiment: qHTS assay to identify small molecule that activate the aryl hydrocarbon receptor (AhR) signaling pathway (AID 743085);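 also: HG2L7.5c1 human HepG2 liver cells with stably integrated DRE-driven firefly reporter; series mostly up to about 70 µM; nearly all actives have a fitted effect of over 15% in size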
Method in brief: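 Measured in HG2L7.5c1 cells: CellTiter-Fluor signal (30 min incubation, 37C) for viability, then luciferase luminescence (30 min, room temperature). Compound contact time was 24 h at 37C, following a 5 h pre-incubation.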

[13] = target: Peroxisome proliferator-activated receptor gamma (Homo sapiens) (UniProt P37231); experiment: qHTS assay to identify small molecule agonists of the peroxisome proliferator-activated receptor gamma (PPARg) signaling pathway (AID 743094; active = well fitted activation curve with a large enough effect in the signal ratio in the repeat runs, not every such curve was filed as active; inconclusive = weak or mixed curves, or effect the other way; inactive = no such curve, though single readings can be large or run the other way; the % refers to the signal ratio)
Method in brief: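 Cell-based bla reporter, HEK293H background, PPARg-driven UAS. Pre-incubation 5 h, 37C, 5% CO2. Compound 17 h, 37C. Substrate 1 h RT; fluorescence.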

[14] = tested on: thyroid hormone receptor (rat, GH3 cells); experiment: qHTS assay to identify small molecule agonists of the thyroid receptor (TR) signaling pathway (AID 743066; calls by dose curve)
[15] = qHTS assay to identify small molecule antagonists of the estrogen receptor alpha (ER-alpha) signaling pathway - cell viability counter screen (AID 743074; calls by dose curve; also: nearly all actives have a fitted effect of over 45% in size)
[16] = target: Estrogen receptor (Homo sapiens) (UniProt P03372); experiment: qHTS assay to identify small molecule agonists of the estrogen receptor alpha (ER-alpha) signaling pathway using the BG1 cell line (AID 743079); also: nearly all actives have a fitted effect of over 20% in size
[17] = qHTS assay for small molecule agonists of the antioxidant response element (ARE) signaling pathway - cell viability counter screen (AID 743203; calls by dose curve)
Method in brief: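 Measured in the same wells as the beta-lactamase ARE reporter, this read-out is CellTiter-Glo luminescence from HepG2 ARE-bla cells given compounds for 16 hrs.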

Measured: Potency

Sequence of Estrogen receptor (Homo sapiens) (P03372 whole entry, looked up): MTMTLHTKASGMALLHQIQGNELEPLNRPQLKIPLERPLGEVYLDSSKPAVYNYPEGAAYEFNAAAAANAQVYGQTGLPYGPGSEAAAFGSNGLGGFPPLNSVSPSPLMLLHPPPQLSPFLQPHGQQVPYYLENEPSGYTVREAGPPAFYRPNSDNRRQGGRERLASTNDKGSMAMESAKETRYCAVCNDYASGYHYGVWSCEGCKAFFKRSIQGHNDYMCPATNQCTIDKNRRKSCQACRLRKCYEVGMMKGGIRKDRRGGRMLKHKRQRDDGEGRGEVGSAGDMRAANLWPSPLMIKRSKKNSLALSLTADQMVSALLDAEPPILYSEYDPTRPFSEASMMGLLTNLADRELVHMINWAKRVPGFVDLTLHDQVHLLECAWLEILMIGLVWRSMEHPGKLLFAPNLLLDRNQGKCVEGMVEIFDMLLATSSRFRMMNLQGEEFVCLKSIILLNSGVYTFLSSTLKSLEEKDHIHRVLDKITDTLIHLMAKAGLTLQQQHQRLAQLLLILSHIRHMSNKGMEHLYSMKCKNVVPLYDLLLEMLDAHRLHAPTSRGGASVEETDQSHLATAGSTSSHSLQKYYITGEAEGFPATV
Sequence of Peroxisome proliferator-activated receptor gamma (Homo sapiens) (P37231 whole entry, looked up): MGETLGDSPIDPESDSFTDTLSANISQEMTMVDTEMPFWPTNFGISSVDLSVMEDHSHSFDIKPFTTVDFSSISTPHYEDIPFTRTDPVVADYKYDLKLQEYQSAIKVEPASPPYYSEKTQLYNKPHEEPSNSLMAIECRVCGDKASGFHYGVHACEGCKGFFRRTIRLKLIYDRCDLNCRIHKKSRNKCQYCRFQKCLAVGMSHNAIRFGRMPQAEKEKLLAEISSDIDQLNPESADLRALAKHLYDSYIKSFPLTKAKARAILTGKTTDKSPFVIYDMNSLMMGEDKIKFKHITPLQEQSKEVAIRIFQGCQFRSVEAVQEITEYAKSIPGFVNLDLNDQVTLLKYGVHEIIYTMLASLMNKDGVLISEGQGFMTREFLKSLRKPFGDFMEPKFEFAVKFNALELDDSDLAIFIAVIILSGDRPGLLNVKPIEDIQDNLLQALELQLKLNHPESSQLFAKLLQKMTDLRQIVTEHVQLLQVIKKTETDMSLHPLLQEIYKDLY
Sequence of Aromatase (Homo sapiens) (P11511 whole entry, looked up): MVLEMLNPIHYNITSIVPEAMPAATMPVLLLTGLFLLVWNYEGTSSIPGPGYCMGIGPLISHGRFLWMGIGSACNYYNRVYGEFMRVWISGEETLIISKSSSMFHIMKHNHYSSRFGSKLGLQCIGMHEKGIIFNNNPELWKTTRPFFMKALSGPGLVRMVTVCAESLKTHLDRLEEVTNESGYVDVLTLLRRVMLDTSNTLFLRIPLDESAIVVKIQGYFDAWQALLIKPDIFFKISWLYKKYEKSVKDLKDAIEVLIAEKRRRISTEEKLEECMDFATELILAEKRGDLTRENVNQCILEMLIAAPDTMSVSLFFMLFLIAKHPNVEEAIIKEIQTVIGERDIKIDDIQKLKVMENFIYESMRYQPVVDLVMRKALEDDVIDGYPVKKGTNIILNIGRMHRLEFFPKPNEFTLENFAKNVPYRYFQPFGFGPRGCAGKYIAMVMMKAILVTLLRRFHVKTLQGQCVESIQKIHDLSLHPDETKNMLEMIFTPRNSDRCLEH
Sequence of Aryl hydrocarbon receptor (Homo sapiens) (P35869 whole entry, looked up): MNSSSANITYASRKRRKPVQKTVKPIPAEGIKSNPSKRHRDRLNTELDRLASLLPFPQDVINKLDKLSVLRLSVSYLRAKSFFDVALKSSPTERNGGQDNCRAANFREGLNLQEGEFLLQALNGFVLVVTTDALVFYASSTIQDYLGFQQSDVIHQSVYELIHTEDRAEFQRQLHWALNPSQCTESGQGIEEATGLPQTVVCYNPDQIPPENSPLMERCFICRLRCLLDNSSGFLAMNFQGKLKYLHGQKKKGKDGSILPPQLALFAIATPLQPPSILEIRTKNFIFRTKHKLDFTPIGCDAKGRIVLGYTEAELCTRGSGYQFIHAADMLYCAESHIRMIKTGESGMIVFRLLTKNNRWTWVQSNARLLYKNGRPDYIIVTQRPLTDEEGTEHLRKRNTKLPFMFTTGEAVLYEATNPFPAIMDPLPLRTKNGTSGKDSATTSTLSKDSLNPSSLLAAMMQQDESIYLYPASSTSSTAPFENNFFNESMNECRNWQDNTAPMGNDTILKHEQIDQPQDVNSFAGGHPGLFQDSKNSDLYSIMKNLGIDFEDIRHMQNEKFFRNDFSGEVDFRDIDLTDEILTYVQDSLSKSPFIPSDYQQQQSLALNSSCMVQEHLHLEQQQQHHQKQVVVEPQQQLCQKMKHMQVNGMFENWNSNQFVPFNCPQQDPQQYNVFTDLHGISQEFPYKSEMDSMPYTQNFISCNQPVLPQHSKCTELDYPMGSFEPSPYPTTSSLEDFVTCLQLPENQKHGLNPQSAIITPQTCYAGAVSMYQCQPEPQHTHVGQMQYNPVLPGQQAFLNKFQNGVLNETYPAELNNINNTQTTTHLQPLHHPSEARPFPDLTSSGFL

CC(=O)[C@]1(O)Cc2c(O)c3c(c(O)c2[C@@H](O[C@H]2C[C@H](N)[C@H](O)[C@H](C)O2)C1)C(=O)c1ccccc1C3=O
inactive: [9] | [10]
active: [1] 0.119 µM | [2] 119 nM | [3] 4.77 µM [inconclusive] | [4] 3.38 µM [inconclusive] | [5] 3.35 µM | Aromatase (Homo sapiens) 3.35 µM | [6] 13.3 µM | [7] 13.3 µM | [8] 4.22 µM

CCCCCCCC[N+](C)(C)CCCCCCCC
active: [1] 21.1 µM | [2] 11.9 µM and 13.3 µM | [11] 29.8 µM | Aromatase (Homo sapiens) 29.8 µM and 26.6 µM
inactive: [4] | [5] | [12] | [7] | [13]

CCCC(CCC)C(=O)OC1C[C@H]2CC[C@@H](C1)[N+]2(C)C (stereo partly specified)
inactive: [1] | [2] | [14] | [15] | [5] | Aromatase (Homo sapiens) | [6] | [12] | [7] | [13]

CC(=O)Nc1ccc(OC(C)=O)cc1
inactive: [1] | [2] | [14] | [15] | [5] | [7]

CCOC(=O)Cc1ccc(-c2ccccc2)cc1
not listed: [2] | [8] | [9] | [10] | [13] | [17]
inactive: all other assays above

NC(N)=NCc1cccc(I)c1
active: [11] 21.1 µM and 11.9 µM
not listed: [2] | [7] | [8] | [9] | [10] | [16] | [17]
inactive: all other assays above

N#Cc1c(N(CC(=O)O)CC(=O)O)sc(C(=O)O)c1CC(=O)O
not listed: [2] | [8] | [9] | [10] | [16] | [17]
inactive: all other assays above

Cc1onc(-c2c(F)cccc2Cl)c1C(=O)N[C@@H]1C(=O)N2[C@@H]1SC(C)(C)[C@@H]2C(=O)O
inactive: [1] | [14] | [15] | [5] | Aromatase (Homo sapiens) | [6] | [12] | [7] | [13]

CC(C)COC(=O)OCN1C(=O)CN(CCN2CC(=O)N(COC(=O)OCC(C)C)C(=O)C2)CC1=O
not listed: [2] | [7] | [8] | [9] | [10] | [17]
inactive: all other assays above

OCC1(CO)COC(C(Cl)(Cl)Cl)OC1
not listed: [2] | [3] | [8] | [9] | [10] | [17]
inactive: all other assays above

CC1(C)S[C@@H]2[C@H](N3C(=O)C(c4ccccc4)NC3(C)C)C(=O)N2[C@H]1C(=O)O (stereo partly specified)
not listed: [2] | [8] | [9] | [10] | [17]
inactive: all other assays above

CC/C=C\C/C=C\C/C=C\C/C=C\C/C=C\C/C=C\CCC(=O)O
not listed: [2] | [8] | [9] | [10] | [17]
inactive: all other assays above

CN[C@H]1CC[C@@H](c2ccc(Cl)c(Cl)c2)c2ccc(S(N)(=O)=O)cc21
inactive: [4] | [5] | [12]
active: [1] 8.63 µM | [2] 4330 nM | [11] 68.6 µM | Aromatase (Homo sapiens) 48.6 µM | [7] 61.1 µM | [9] 49 µM | [17] 24.3 µM | [10] 6.92 µM
